Screens: PubChem, National Center for Advancing Translational Sciences (NCATS)
D2 PAM-1 – potentiates the human D2 dopamine receptor allosterically; DiscoveRx D2 beta-arrestin cells, luminescence, 90 min; 100% = 57 uM dopamine signal; actives 0.23% (n = 360,000); P14416; potentiation, % (test concentration not listed); in the data active means potentiation above about 50%; inconclusive means mostly about 30% to 49%
Target sequence (P14416 whole entry, looked up): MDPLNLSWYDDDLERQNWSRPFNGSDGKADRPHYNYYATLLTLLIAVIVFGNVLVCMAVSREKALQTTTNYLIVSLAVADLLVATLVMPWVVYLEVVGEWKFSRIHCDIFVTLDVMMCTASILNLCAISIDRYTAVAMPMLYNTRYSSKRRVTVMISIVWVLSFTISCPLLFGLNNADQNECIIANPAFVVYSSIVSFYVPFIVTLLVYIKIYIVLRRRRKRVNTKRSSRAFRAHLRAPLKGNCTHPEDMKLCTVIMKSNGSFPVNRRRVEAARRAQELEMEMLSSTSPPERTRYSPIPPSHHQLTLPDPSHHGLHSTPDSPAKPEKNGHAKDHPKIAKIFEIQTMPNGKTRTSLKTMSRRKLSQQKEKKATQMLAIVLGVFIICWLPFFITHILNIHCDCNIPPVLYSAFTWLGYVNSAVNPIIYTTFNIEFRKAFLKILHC
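D2 cells co-treated with compound plus 50 nM dopamine (EC20) for 90 min at 37 deg C to detect potentiation. Beta-arrestin recruitment was read as enzyme-fragment luminescence after 1 h at ambient temperature. Full response was set by 57 uM dopamine.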
D2 antag – antagonists of human D2 dopamine receptor | P14416 | HEK293 TREx D2 cells, calcium flux, dopamine EC80 | inhibition, % at 10 µM | actives 2% (n = 340,000); in the data active means inhibition above about 30%; inactive means below that, where a call was filed; further: 0% is about no effect
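In this primary screen, negative modulation is detected by tracking calcium flux after an EC80 dopamine challenge in inducible HEK293 T-REx D2 cells preexposed to test compound for 180 s.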
D2 ag-1 – D2 dopamine receptor (human) agonism. HEK293 T-REx D2 cells, calcium flux agonist mode. AID 485358. actives 0.53% (n = 340,000). activation, % at 2 µM;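 active means activation over 3 SD above normal in the single-dose calcium agonist read, cut at about 30% in these data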; further: 0% is about no effect
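HEK293 Trex D2 cells, tetracycline-induced, o/n 30 C 5% CO2; no-wash Ca dye, RT 30–90 min; 10-cycle baseline, 23 nl cpd added, kinetic Ca read 180 s; agonist hits = positive Ca response.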
D2 ag-2 – human D2 receptor agonism in beta-arrestin assay; P14416; DiscoveRx PathHunter D2 beta-arrestin, luminescence, 90 min; 100% = 57 uM dopamine signal; activation, % (concentration not given with the values); actives 0.084% (n = 360,000); in the data active means activation above about 40%; inconclusive means between about 15% and that limit
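Agonist mode: compounds alone added to overnight-plated D2 PathHunter cells for 90 min at 37 C, with 57 uM final dopamine (EC100) defining full response. Beta-arrestin recruitment detected by chemiluminescent reagent, read after 1 h at ambient temperature.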
D2 PAM-2 – D2 dopamine receptor (human) potentiation | P14416 | HEK293 T-REx D2, calcium flux, EC20 dopamine potentiation | potentiation, % at 10 µM | actives 0.34% (n = 340,000) | AID 485347;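 active means potentiation over 3 SD above the plate norm, cut at about 30% in these data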; further: 0% is about no effect
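Calcium flux readout, no-wash dye, 1 read/s. Inducible HEK293 Trex D2 line, overnight 30 C. Compound alone 180 s (agonist flags), then EC20 dopamine, another 180 s to score potentiation.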
* = called active by the depositor; ? = inconclusive; nt = no result shown. Compounds with a hit are over-represented: about 2.4% of the library has one in this group of screens.

SMILES	D2 PAM-1	D2 antag	D2 ag-1	D2 ag-2	D2 PAM-2
COc1ccc(Cn2c3nc4ccccc4nc3c3c(=O)n(Cc4ccco4)cnc32)cc1	nt	40*	1	nt	6
Cc1ccc(NC(=O)CN(C)C(=O)c2cccc(S(=O)(=O)NCc3cccs3)c2)cc1	-6	-22	0	4	-19
c1ccc(SCCOCCN2CCc3ccccc3C2)cc1	-12	75*	0	-7	-20
CC(NC(=O)c1cccs1)c1nnc(SCc2ccc(Cl)cc2Cl)n1C (stereo not drawn)	-15	-23	1	-3	1
COc1ccc(-c2ccc3c(c2)c(C#Cc2ccsc2)c(-c2cc(OC)cc(OC)c2)n3C)cc1	-10	nt	nt	3	nt
COCCCn1c(=O)c2sccc2n2c(CCCC(=O)NC3CCC(C)CC3)nnc12 (stereo not drawn)	nt	nt	0	nt	-1
O=c1cc(CSc2ccc(S(=O)(=O)N3CCCCC3)cn2)nc2sccn12	0	3	-1	-2	33*
COc1ccccc1N=Cc1nc(-c2ccccc2)oc1OC(C)=O	5	50*	0	-1	-9
CN(CC(=O)Nc1cccc(F)c1)CC(=O)Nc1cccc(S(=O)(=O)N2CCCCCC2)c1	-12	-12	0	-3	-5
COc1cccc(OCC(O)CN2CCC(Cc3ccccc3)CC2)c1 (stereo not drawn)	-33	-10	10	-1	-25
Cn1cc(C(=O)O)c(=O)c2cc(S(=O)(=O)N3CCOCC3)ccc21	nt	nt	4	nt	-5
CC1(C)Cc2ccccc2-c2nnc(-c3ccc4ccccc4n3)n21	-5	0	0	1	44*
Cc1cc(C)c2c(n1)nn1c(NCCCn3ccnc3)cc(C)nc21	nt	-17	0	nt	34*
CCCSC1=C(C#N)C(c2ccc(OC)cc2)C2=C(CC(C)(C)CC2=O)N1 (stereo not drawn)	-4	42*	0	-3	-6
O=C(N/N=C/c1cccs1)c1c[nH]c2ccccc12	-25	33*	-1	-4	-19
Cc1ccc(C(=O)NN2C(=O)c3ccc(S(=O)(=O)c4ccc(C(=O)O)cc4)cc3C2=O)cc1	-26	63*	1	-20	-14
CC(=O)Nc1cc(-c2ccccc2)ccc1O	1	-2	1	-2	8
COc1cc(-c2nnc(NC(=O)CCS(=O)(=O)c3ccc(F)cc3)o2)cc(OC)c1OC	0	25	-1	-2	-4
OCCC1CN(Cc2cc3c(cc2Cl)OCO3)CCN1Cc1ccccc1 (stereo not drawn)	-10	7	-2	-1	-20
Cc1c(OCc2nn[nH]n2)ccc2c(-c3ccccc3)cc(=O)oc12	-2	-7	0	-2	11
Cc1ccc(S(=O)(=O)c2nc(-c3ccccc3)oc2N2CCCCCC2)cc1	nt	nt	1	nt	-4
CC(=O)NC(c1cc(Cl)c2cccnc2c1O)C(C)C (stereo not drawn)	nt	-7	0	nt	-14
O=C(CN1C(=O)S/C(=C\c2ccc(F)cc2)C1=O)NC1C=CS(=O)(=O)C1 (stereo not drawn)	-8	-12	0	-4	0
CCc1ccc(S(=O)(=O)NCc2nc3cccnc3n2Cc2cccc(OC)c2)cc1	nt	nt	0	nt	-6
Nc1nc(Nc2ccccc2)sc1C(=O)c1ccccc1	-7	-8	12	0	5
SMILES	D2 PAM-1	D2 antag	D2 ag-1	D2 ag-2	D2 PAM-2
O=C(Nc1ccc(NC(=O)c2ccc([N+](=O)[O-])o2)cc1Cl)c1ccco1	13	40*	1	14	-22
Cc1cccc(N2C(=O)C3C4C=CC(CC4)C3C2=O)c1 (stereo not drawn)	16	4	0	-7	21
CCOC(=O)C1(CC2CC2)CCN(Cc2ccc3cccc(F)c3n2)CC1	-10	65*	0	2	-21
Cc1cccc(C(=O)NC2CC3CCCC(C2)N3Cc2ccccc2)c1 (stereo not drawn)	-10	81*	0	-4	-18
O=C(NC1CCCCC1)c1cc(-c2ccc(F)cc2)on1	1	6	-2	-3	39*
O=C(O)C(CCc1ccccc1)(Cc1ccccc1)C(=O)O	0	nt	nt	1	nt
Nc1c(C(=O)N2CCOCC2)sc2nc3c(cc12)CCCC3	-2	-8	0	1	33*
O=C(CSc1nc(C2CC2)nc2ccccc12)N1c2ccccc2Sc2ccc(C(F)(F)F)cc21	60*	4	1	4	-9
Cc1ccc(NC(=S)NC2CC3CCC(C2)N3Cc2ccco2)c(C)c1 (stereo not drawn)	-24	4	0	-2	-15
COC(CNC(=S)Nc1ccc([N+](=O)[O-])cc1)OC	-19	35*	-2	-1	9
COCCn1c(C)cc(/C=C(\C#N)C(=O)OC(C)C(=O)Nc2ccc(NC(C)=O)cc2)c1C (stereo not drawn)	1	33*	0	0	-3
COc1ccc(S(N)(=O)=O)cc1C(=O)NCCCN1CCN(c2ccc(C)cc2)CC1	-46	49*	1	-2	-19
O=C(Nc1ccc(S(=O)(=O)N2CCCCC2c2cccnc2)cc1)c1ccc(Br)cc1 (stereo not drawn)	nt	nt	0	nt	11
COc1ccc(S(=O)(=O)N2CCOC2CNC(=O)C(=O)NCc2ccccn2)cc1C (stereo not drawn)	-9	-2	1	-4	10
Cc1ccc(-c2csc(N/N=C/c3ccco3)n2)c(C)c1	56*	0	0	12	2
CC(=O)Nc1cc(-c2ccc(N)cc2)cn2c(-c3cccc(C(F)(F)F)c3)cnc12	3	nt	nt	2	nt
COc1ccc(NC(=O)COC(=O)CCCOc2ccc(Cl)cc2Cl)cc1	-9	40*	0	1	-20
COc1ccc(OCC(=O)Nc2ccccc2C(=O)N2CCOCC2)cc1	-5	-15	-1	-5	36*
COc1cc(Cl)c(C)cc1NCC(=O)Nc1cccc(S(=O)(=O)N2CCCC2)c1	-3	-23	0	0	7
COc1ccc(C=NNc2nc3ccccc3s2)cc1	-11	nt	nt	1	nt
COc1ccc(OC)c(NS(=O)(=O)c2ccc(Br)s2)c1	nt	-3	-1	nt	-9
c1ccc2c(C3OCC4(CCCC4)CO3)cccc2c1	-8	nt	nt	1	nt
O=C(CS(=O)c1ccc(C(F)(F)F)cc1[N+](=O)[O-])Oc1ccccc1 (stereo not drawn)	21	-10	1	5	33*
O=C(Nc1ccccc1Cl)c1cc(C2CCCCN2C(=O)c2cccs2)on1 (stereo not drawn)	-14	nt	nt	-3	nt
CCOc1cc(CNCc2ccccc2)ccc1OCc1ccc(Cl)cc1	-11	nt	nt	-9	nt
O=C(O)c1ccc(/C=N/n2cc(-c3ccccc3)[nH]c2=S)cc1	-18	-3	-1	-6	-5
NNC(=O)/C(=C\c1cccs1)NC(=O)c1ccccc1	-22	31*	0	-4	-21
O=S(=O)(c1ccc(Cl)cc1)N1CCCC(c2nc(-c3ccc(F)cc3)no2)C1 (stereo not drawn)	-1	51*	0	0	-3
